Pol kappa inh – blocks human DNA polymerase kappa activity; Q9UBT6; purified Pol kappa, fluorescent DNA synthesis assay, 10 min; Potency, µM (titrated, usually from 107 µM), hits mostly inhibitors; actives 0.53% (n = 400,000); AID 588579
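First, compounds were pin-transferred onto 10 nM Pol kappa. After 15 min at room temperature, substrate was added to 50 nM final. Fluorescence was then measured kinetically at 0 and 10 min.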
Pol eta inh – inhibitors of human DNA polymerase eta; Q9Y253; recombinant Pol eta, fluorescent DNA replication assay; Potency, µM (titrated, usually from 114 µM), hits mostly inhibitors; actives 1.2% (n = 390,000)
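Pol eta (10 nM) was preincubated with compounds for 15 min at room temperature, after which fluorescent replication substrate (50 nM final) was added to start the reaction. Fluorescence was read kinetically at 0 and 10 min.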
FEN1 inhibitor – human FEN1 inhibition; P39748; Recombinant FEN1 flap cleavage, fluorescence, 15 min; Potency, µM (doses to about 114 µM), actives largely listed as inhibitors; actives 0.35% (n = 390,000); AID 588795; further: nearly all actives have a fitted effect of over 65% in size
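In this screen, 50 nM flap DNA substrate was added to 10 nM FEN1 pretreated with compound for 15 min at room temperature; cleavage was followed with reads at 0 and 15 min, and Hill fitting gave concentration–response parameters.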
POLI inh – DNA polymerase iota (human) inhibition; Q9UNA4; Pol iota fluorescent replication assay, 10 min; Potency, µM (titrated, usually from 115 µM), usual class: inhibitors; actives 1% (n = 390,000); AID 588590
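Fluorescent replication assay read twice, at 0 min and 10 min after adding 50 nM (final) substrate. Enzyme (10 nM) and compounds were first incubated 15 min at room temperature; enzyme-free buffer wells were negative controls.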
POLB inh – DNA polymerase beta (human) inhibition; Pol beta primer extension/strand displacement, fluorescence kinetic; Potency, µM (doses to about 114 µM), usual class: inhibitors; actives 1.3% (n = 340,000); AID 485314
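Human Pol beta at 10 nM; strand-displacement substrate 50 nM final. Compound exposure 15 min at room temperature before start, reaction 10 min at room temperature.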
WRN helicase inh – inhibitors of human WRN helicase. Q14191. WRN helicase unwinding, fluorescent forked duplex, kinetic. Potency, µM (highest dose often 114 µM), hits mostly inhibitors. actives 0.46% (n = 360,000); further: nearly all actives have a fitted effect of over 55% in size
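Enzyme (20 nM final) and test compound sit together 15 min at room temperature before substrate addition. Substrate is a single-forked duplex oligonucleotide (100 nM) labelled with fluorophore and quencher, with 2 mM ATP; helicase unwinding raises red fluorescence, read kinetically.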
Of the large screens only hits and unclear results are named; the others gave an inactive call; ! = a repeat was not active. The list is not random: actives were taken first. Their share in the collection is about 2.4%. The call rests on the fitted dose curve; in most records, active means well fitted curve in the direction sought with a large enough effect; inconclusive means small, poorly fitted or top-dose-only effect, or another doubt; inactive means no such curve, though single readings can be large; an effect the other way counts as inactive or inconclusive.

Cc1ccc(O)c(NC(=O)CCSc2nc(-c3ccco3)cc(C(F)(F)F)n2)c1	none (no result: WRN helicase inh)
CC(C)c1ccc(/C=C2\C(=N)N3N=C(CC(=O)N4CCCCC4)SC3=NC2=O)cc1	Pol kappa inh inconclusive, POLI inh 20µM
COc1ccc(NC(=O)CNC(=O)Cn2c(C)cc3ccccc3c2=O)c(OC)c1	POLB inh 79.4µM
S=c1[nH]nc(-c2ccccn2)n1/N=C/c1ccc(-c2ccccc2Cl)o1	POLB inh 22µM
O=C(O)COc1ccc(C=C2SC(=S)N(c3ccccc3)C2=O)cc1	Pol eta inh inconclusive, POLI inh inconclusive (no result: POLB inh)
CCOc1ccc(S(=O)(=O)N(CC(=O)N/N=C/c2ccc(-c3ccc([N+](=O)[O-])cc3)o2)c2ccccc2)cc1	Pol kappa inh inconclusive, Pol eta inh 3.16µM, POLI inh inconclusive, POLB inh 7.08µM
Cc1ccc(-c2oc3ncnc(N)c3c2-c2ccc(C)cc2)cc1	POLI inh inconclusive
CC(C)c1ccc(NC(=O)CSc2nc(=O)n(Cc3cccnc3)c3c2CCC3)cc1	none (no result: WRN helicase inh)
COc1cccc(C(=O)NN2CC(O)=C(c3nc(C)cs3)C2=N)c1	Pol eta inh inconclusive
CCOc1cc(/C=C2\C(=N)N3N=C(CC)SC3=NC2=O)ccc1OCCOc1ccc(NC(C)=O)cc1	POLB inh 50.1µM
CCOc1ccc(NS(=O)(=O)c2ccc3[nH]cc(C(=O)N(CC)CC)c(=O)c3c2)cc1	Pol eta inh 20µM, POLI inh inconclusive
CC1(C)C(=O)Nc2ccccc2N1C(=O)COC(=O)c1cc(S(=O)(=O)N2CCOCC2)ccc1F	Pol kappa inh inconclusive, Pol eta inh inconclusive, POLI inh 40µM, POLB inh 40µM
Cc1cc(C)c(Cn2c3ccccc3c3cnn(CC(=O)NCC(C)c4ccccc4)c(=O)c32)c(C)c1 (stereo not given)	none (no result: WRN helicase inh)
O=C(c1ccncc1)N1CCC2(CCCN(c3ccccc3)C2)CC1	none (no result: Pol eta inh, FEN1 inhibitor, POLI inh, POLB inh, WRN helicase inh)
O=c1cc(C(O)C[N+](=O)[O-])occ1OCc1ccccc1 (stereo not given)	Pol kappa inh inconclusive, POLI inh 25µM (no result: POLB inh)
OC[C@H]1OC(O)[C@@H](O)[C@@H](O)[C@H]1O (stereo not given in full)	none (no result: Pol eta inh, FEN1 inhibitor, POLI inh, POLB inh, WRN helicase inh)
O=S(=O)(c1ccccc1)N1CCC2(CCN(Cc3ccncc3)CC2)CC1	none (no result: Pol eta inh, FEN1 inhibitor, POLI inh, POLB inh, WRN helicase inh)
CC(C)(C)c1nc2ccccc2c2nnc(SCC(=O)Nc3nccs3)n12	none
CN(C)c1ccc(/C=C/c2ccnc3ccc(N)cc23)cc1	none (no result: Pol eta inh, POLB inh, WRN helicase inh)
O=C(O)/C(=C\c1ccccc1OC(F)F)c1ccc(-c2ccccc2)cc1	POLB inh 56µM
COc1ccc(CCNC(=O)CCc2c(C)c3cc4c(C)coc4c(C)c3oc2=O)cc1OC	POLB inh inconclusive (no result: WRN helicase inh)
COc1cc2cc(Oc3ccc4ccc(=O)oc4c3)c(=O)oc2cc1O[C@@H]1O[C@H](CO)[C@@H](O)[C@H](O)[C@H]1O	Pol kappa inh 45µM, Pol eta inh 8.9µM, POLI inh 50µM, WRN helicase inh inconclusive (no result: POLB inh)
Cc1nc(NC(=O)CCl)sc1C(=O)N(C)C	none
Cc1ccc(NC(=O)C(C)OC(=O)c2ccc(Cl)nc2)cc1S(=O)(=O)N1CCOCC1 (stereo not given)	Pol eta inh 20µM, POLI inh inconclusive (no result: POLB inh)
N=C1C(c2nc3ccccc3[nH]2)=C(O)CN1c1ccc(CC(=O)O)cc1	Pol eta inh 79.4µM, POLI inh inconclusive
CC(C)[C@@H]1[C@H]2CC[C@H](C2)[C@H]1N	none (no result: Pol eta inh, FEN1 inhibitor, POLI inh, POLB inh, WRN helicase inh)
Nc1c(-c2nc(-c3cccs3)no2)nnn1-c1cccc(Cl)c1	none (no result: WRN helicase inh)
Cn1c(N)c(C(=O)COC(=O)c2ccc(Br)o2)c(=O)n(C)c1=O	none
Cn1ncc(N=Cc2c(O)ccc3ccccc23)c1C(=O)Nc1cccc(Cl)c1	Pol eta inh 50.1µM, POLI inh inconclusive, WRN helicase inh inconclusive
Cc1ccc(OCC(=O)Nc2ccc(C(=O)OCc3cc(=O)n4c(C)csc4n3)cc2)cc1	none (no result: WRN helicase inh)
CN(C)CCCO[C@H]1C([C@H](O)CO)O[C@@H]2OC(C)(C)O[C@@H]21 (stereo not given in full)	none (no result: Pol kappa inh, FEN1 inhibitor, WRN helicase inh)
CC(=O)c1ccc(OCc2cn(CC(=O)c3ccc(O)cc3)nn2)cc1	POLI inh inconclusive (no result: POLB inh)
OCc1cn(-c2ccccc2)nn1	none
O=C(NCCc1ccccc1)[C@@H]1CC=C[C@@H]2CCN(C3CC3)C(=O)[C@@H]21	none (no result: Pol eta inh, POLB inh, WRN helicase inh)
O=C(Nc1nnc(C23CC4CC(CC(C4)C2)C3)s1)c1ccc(N2C(=O)CCC2=O)cc1	Pol eta inh inconclusive, POLI inh inconclusive, POLB inh 10µM
COc1ccc(/C=N/NC(=O)c2cc(C(C)(C)C)[nH]n2)cc1COc1ccc(F)cc1F	POLI inh 89.1µM
COc1ccccc1Nc1nn2c(=O)c3ccc(C(=O)NCCc4ccccc4)cc3nc2s1	Pol eta inh 79µM, POLB inh inconclusive (no result: WRN helicase inh)
NS(=O)(=O)c1ccc(CCNC(=O)Cn2c(=O)c3cccn3c3ccc(F)cc32)cc1	POLB inh 45µM (no result: WRN helicase inh)
COCCCn1c(SCC(=O)OC2CCCCC2)nnc1-c1cccs1	POLI inh 100µM
CCOC(=O)c1cnc(-n2[nH]c(C)c(Cc3ccccc3)c2=O)[nH]c1=O	Pol eta inh inconclusive, POLI inh inconclusive, POLB inh 3.2µM
Cc1cc(C(=O)N/N=C/c2ccc(-c3ccccc3Cl)o2)n[nH]1	Pol kappa inh inconclusive, Pol eta inh inconclusive, POLB inh 10µM
Cc1cc(C2C(C#N)=C(N)OC3=C2C(=O)CCC3)c(C)s1 (stereo not given)	none
COc1ccc2cc3cc(C(=O)NCc4ccco4)oc3nc2c1	Pol kappa inh inconclusive, Pol eta inh 15.8µM, FEN1 inhibitor inconclusive, POLI inh inconclusive, POLB inh 22.4µM, WRN helicase inh inconclusive
CCOC(=O)c1c(NC(=O)c2nc(S(C)(=O)=O)ncc2Cl)sc(C(C)=O)c1C	Pol eta inh 79.4µM (no result: WRN helicase inh)
[C-]#[N+]c1cc(-c2ccncc2)c(C)[nH]c1=O	none (no result: Pol eta inh, FEN1 inhibitor, POLI inh, POLB inh, WRN helicase inh)

Screening results from PubChem.
